# Screens: PubChem BioAssay, National Center for Advancing Translational Sciences (NCATS)
# Epigenetic derep = epigenetic control regulation, reporter derepression | AID 1865 | murine LDR cells, GFP reporter derepression, 30 h | hit rate 0.2% among 280,000 | Potency, µM (titrated, usually from 53.9 µM), inactives show at the top dose GFP activation, usual class: activators; also: % of control where 0% means no effect; nearly all actives have a fitted effect of over 60% in size
#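 In this reporter-derepression format, murine cells bearing a silenced integrated CMV-GFP locus incubate with test compound (30 h, 37 C), then are washed and imaged; fluorescent objects of 20–120 um count as induced cells.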
# ClpP mod = qHTS Assay for Activators of ClpP. ATP-dependent Clp protease proteolytic subunit (Bacillus subtilis (strain 168)), P80244. purified B. subtilis ClpP, FRET peptide cleavage, 20 min. Potency, µM (doses to about 57.5 µM), without a hit: at the top dose activity change, negative = active. hit rate 1.9% among 340,000. AID 651965, 2013; active = well fitted falling curve with a large enough effect; inconclusive = small, poorly fitted or top-dose-only effect; inactive = no such curve, though single readings can be large or run the other way; also: the source files actives as falling curves though it sought activators and does not explain the sign; nearly all actives have a fitted effect of over 65% in size
# Target sequence (P80244 whole entry, looked up): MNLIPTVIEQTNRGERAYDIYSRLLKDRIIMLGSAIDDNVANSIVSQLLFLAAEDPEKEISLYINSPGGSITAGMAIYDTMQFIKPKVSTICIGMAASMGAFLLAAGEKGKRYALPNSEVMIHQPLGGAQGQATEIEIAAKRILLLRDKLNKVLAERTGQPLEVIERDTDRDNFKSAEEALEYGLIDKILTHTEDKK
#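 Buffer: 100 mM Tris/HCl pH8, 100 mM KCl, 0.05% low protease BSA, 2.5% glycerol, 0.01% Tween-20. ClpP 10 microg/mL final; 20 min RT; delta FRET normalized to ADEP and DMSO controls.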
# PINK1 modulator = changes PINK1 expression | AID 624263 | Potency, µM (highest dose often 76.6 µM), for the others: at the top dose activation (PINK1 increase), most hits filed as activators | PINK1 immunofluorescence, high-content cytometry, 24 h | hit rate 0.2% among 410,000; active = well fitted activation curve with a large enough effect; inconclusive = small, poorly fitted or top-dose-only effect; cell line not stated here; also: % of control where 0% means no effect; nearly all actives have a fitted effect of over 65% in size
#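 Compound titrations (5 concentrations, 24 h) on a stable cell line; DMSO and CCCP controls. Endpoint: fixed-cell PINK1 immunofluorescence with mitochondrial, cell and nuclear markers, scanned by microplate cytometer.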
# RORg inh = inhibitors of mouse ROR gamma transcriptional activity | hit rate 5.4% among 310,000 | AID 2551 | Drosophila S2 Gal4-RORgamma UAS-luciferase reporter, 20 h | Potency, µM (series often up to 53.6 µM), for the others: top-dose activity change, negative = inhibition, most hits filed as inhibitors | P51450; also: % is scaled to controls: 0 for no effect and ±100 for the full control effect; nearly all actives have a fitted effect of over 60% in size
# Target sequence (P51450 whole entry, looked up, the tested form may be a part): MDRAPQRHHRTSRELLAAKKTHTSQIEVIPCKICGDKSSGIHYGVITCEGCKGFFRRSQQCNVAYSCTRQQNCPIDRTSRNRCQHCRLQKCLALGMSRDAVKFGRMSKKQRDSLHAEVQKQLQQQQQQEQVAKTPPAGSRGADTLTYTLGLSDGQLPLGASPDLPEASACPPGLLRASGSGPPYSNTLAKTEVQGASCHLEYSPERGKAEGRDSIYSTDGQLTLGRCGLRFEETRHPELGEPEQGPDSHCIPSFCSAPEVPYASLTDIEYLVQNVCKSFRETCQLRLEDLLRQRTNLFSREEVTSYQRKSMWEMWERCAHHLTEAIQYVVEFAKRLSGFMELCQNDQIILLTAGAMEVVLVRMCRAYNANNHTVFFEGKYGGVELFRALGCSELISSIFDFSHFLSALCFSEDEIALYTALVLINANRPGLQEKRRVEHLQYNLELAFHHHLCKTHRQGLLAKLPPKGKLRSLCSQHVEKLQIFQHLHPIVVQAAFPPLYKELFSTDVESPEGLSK
#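 Stably transfected Drosophila Schneider cells are the test system, with ROR gamma fused to Gal4 and luciferase under UAS control; luminescence is read after 20 hr of 700 uM copper sulfate induction at ambient temperature.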
# Sfp PPTase inh = inhibitors of Bacillus subtilis Sfp phosphopantetheinyl transferase. hit rate 3.5% among 310,000. Biochemical Sfp PPTase activity, qHTS. Potency, µM, inactives show largest response in the series, negative = inhibition, actives largely listed as inhibitors;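 also: the enzyme is Sfp with the accession as filed and its product quenches rhodamine fluorescence; 0% = enzyme reaction without inhibitor and -100% = no enzyme wells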
#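 Step 1, compound plus 15 nM Sfp-PPTase, 15 min, room temperature. Step 2, add rhodamine-CoA (5 uM) and BHQ-2-YbbR (12.5 uM). Step 3, read 525/598 nm fluorescence at 0 and 30 min.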
# VP16 counter = Gal4-VP16 reporter inhibition counter-screen; Drosophila S2 Gal4-VP16 UAS-luciferase, luminescence, 20 h; Potency, µM (doses to about 53.6 µM), for the others: at the top dose activity, negative = inhibition, most hits filed as inhibitors; hit rate 3.5% among 310,000; AID 2546;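 also: Gal4-VP16 expression switched on by copper sulfate through the metallothionein promoter; % is scaled to controls: 0 for no effect and ±100 for the full control effect; nearly all actives have a fitted effect of over 50% in size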
# Starred values were filed as active, the others as inactive; ? = inconclusive; / = no result given; [ ] = dose if it differs, or a comment. Only some compounds are listed: those with a hit (about 8.1% of all), similar ones and a draw of the others. Unless noted, calls follow the shape of the dose curve; as a rule, active = well fitted curve in the direction sought with a large enough effect; inconclusive = small, poorly fitted or top-dose-only effect, or another doubt; inactive = no such curve, though single readings can be large; an effect the other way counts as inactive or inconclusive. Potency is read from the fitted curve at half-maximal effect.
SMILES,Epigenetic derep,ClpP mod,PINK1 modulator,RORg inh,Sfp PPTase inh,VP16 counter
NC(=O)COc1ccc(NC(=O)OCc2ccccc2)cc1,0%,32µM*,2%,0%,0%,-23%
CCN(CC)Cc1cc(Nc2ccnc3cc(Cl)ccc23)ccc1O,7%[16.9 µM],-2%,11%,2%,7%,-5%
O=C(Nc1ccc2ccccc2c1)c1ccccc1O,/,/,14µM*,?,-5%,?
CC1CCc2nc(NC(=O)c3ccc(S(=O)(=O)N4CCCc5ccccc54)cc3)sc2C1 (stereo not drawn),1%,-11%,19%[38.3 µM],6.3µM*,9%,-20%
Cc1cccnc1-c1cccc2c1OC(CNC(=O)Cc1c(C)noc1C)C2 (stereo not drawn),/,/,0%,/,/,/
CN(C)c1ccc(/C=C/c2ccnc3c(O)ccc(O)c23)cc1,/,-4%,/,/,/,/
COCCNC(=O)c1cnn2c1NC(c1ccco1)CC2C(F)(F)F (stereo not drawn),-1%,-1%,-2%,25%,14%,-7%
COc1cc(OC)cc(C(=O)OCC(=O)Nc2nnc(-c3ccccc3)o2)c1,/,/,5%,/,/,/
CC1CN(c2ncc(/C=N/NC(=O)c3ccccc3O)s2)CC(C)O1 (stereo not drawn),2%,/,0%,0.35µM*,0%,1.3µM*
FC(F)(F)c1nnc(-c2ccccc2)nc1Sc1ccccc1,?,0%,5%,?,-17%,?
O=C1Nc2ccc(Br)cc2C12NNc1ccccc1O2 (stereo not drawn),18µM*,2%,-1%,11µM*,-11%,?
Clc1cccc(Cl)c1CO/N=C/c1c(-c2ccccc2)nc2n1CCS2,-1%,25µM*,/,7.1µM*,-10%,-2%
Cc1cc(C)c2c(=O)[nH]c(SCC(=O)c3ccc(C)c(C)c3)nc2n1,-5%,/,0%,?,56µM*,?
COc1ccc(-c2nc(C#N)c(NCc3ccco3)o2)cc1,-1%,4%,4%,22%,-7%,-4%
O=C(N/N=C/c1ccncc1)c1cc(C2CC2)nc2ccccc12,/,/,1%,3%,7%,-9%
c1ccc(-c2noc(-c3cccc4ccccc34)n2)cc1,5%,28µM*,9%,166%,-13%,?
O=C1c2ccccc2C(=O)N1CCSc1ncn[nH]1,5%,0%,-1%,5%,-8%,-11%
O=C(CSc1n[nH]c(-c2ccco2)n1)Nc1ccc(F)cc1,/,/,1%,21%,3%,-11%
Cc1ccc(-c2c(C(=O)N/N=C/c3ccc(C)o3)nnn2-c2nonc2N)cc1,/,-6%,-2%,7.9µM*,50µM*,11µM*
COc1ccc(CCn2c3c(c(=O)[nH]c2=S)CN(C)CN3)cc1OC,/,-4%,0%,/,/,/
CN(C)S(=O)(=O)c1ccc(C(=O)Nc2nnc(-c3cccs3)o2)cc1,0%,-3%,0%,0.63µM*,10%,1.3µM*
CCOC(=O)Cn1nc(C)c(-c2ccccc2)c1N,-2%,0%,0%[38.3 µM],21%,16%,-1%
COc1ccc(NC(=O)CC2SC(=Nc3ccccc3)NC2=O)cc1 (stereo not drawn),0%,-2%,2%,?,-6%,?
COc1ccc(NC(=S)NC2CCCC2)c(OC)c1,/,1%,-1%,6.3µM*,8%,?
CCOc1ccccc1NS(=O)(=O)c1ccc(N2CCCCS2(=O)=O)cc1,-4%,-22%,3%,/,/,/
SMILES,Epigenetic derep,ClpP mod,PINK1 modulator,RORg inh,Sfp PPTase inh,VP16 counter
O=C(NCc1ccc(F)cc1)C1CCN(c2ncnc3c2nc2n3CCCCC2)CC1,2%,1%,0%,/,/,/
CS(=O)(=O)N1CCN(c2ccccc2NC(=O)c2cc(Br)ccc2Cl)CC1,0%,/,2%,19%,20%,-9%
Cc1cccc(N2CCN(S(=O)(=O)c3cc(C(=O)Nc4ccccc4Cl)ccc3F)CC2)c1C,5%,-3%,0%,/,/,/
N#Cc1sc2nc(-c3cccs3)cc(-c3ccccc3)c2c1N,?,-5%,10%[38.3 µM],-24%,45µM*,0%
Cc1ccc(NS(=O)(=O)c2ccc(NC(=O)N3CCCC3)cc2)cc1C,3%,-1%,1%,/,/,/
CCC(C)c1ccc(NC(=O)c2ccco2)cc1 (stereo not drawn),/,-1%,3%,20µM*,12%,7.9µM*
O=c1c(-c2ccccc2)nc2cnc(N3CCNCC3)nc2n1Cc1cccs1,/,/,7%,-23%,-3%,-6%
COc1ccc2nc(N(Cc3cccnc3)C(=O)C3CCCCC3)sc2c1,-1%,3%,9%,/,/,/
Cc1noc(C)c1-c1nc(N(C)Cc2ccco2)c2ccccc2n1,/,/,1%,-15%,79µM*,-6%
COc1ccc(/C=N/Nc2nc(N3CCCCC3)nc(N3CCCCC3)n2)cc1[N+](=O)[O-],2%,1%,1%,16µM*,-1%,-8%
COc1ccc(S(=O)(=O)NC(CC(=O)NCC2CCCO2)c2ccco2)cc1 (stereo not drawn),-1%,-1%,2%,29%,3%,22µM*
COc1ccc(NC(=O)CSC2=Nc3ccccc3C3=NC(CCC(=O)NCc4ccc(F)cc4)C(=O)N23)cc1Cl (stereo not drawn),2%,-8%,1%,/,/,/
O=c1c2ccccc2cnn1Cc1n[nH]c(=S)n1-c1ccccc1,0%,-1%,-1%,?,?,-1%
O=C(c1ccc(-c2nc3ccccc3s2)s1)N1CCOCC1,-6%,/,1%,4.5µM*,-6%,?
O=C(Nc1ccc(C(F)(F)F)cc1)c1ccc2ncsc2c1,/,-2%,3%,9%,79µM*,?
COc1ccccc1CN1CCCC(n2cc(C(=O)N3CCCC3)nn2)C1 (stereo not drawn),/,/,0%,/,/,/
CC(C)c1ccc(C2C(C#N)=C(N)N3C(=C2C#N)Sc2ccccc23)cc1 (stereo not drawn),20µM*,/,/,-42%,-18%,7%
